Bioassay records as filed in PubChem BioAssay.
CHT inh – inhibits the human high affinity choline transporter | B-score at 10 µM | Q9GZV3 | CHT-expressing cells, membrane potential dye, choline response; stronger effect = lower value | 310,000 compounds, 0.86% hits;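 active means B-score over 3 SD under the library average, and starting fluorescence ratio not unusually high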;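 further: choline stimulus applied at its EC90 after an EC20 pre-addition; B-score computed on integrated fluorescence ratio after choline addition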
PHOSPHO1 inh – PHOSPHO1 (human) inhibition; inhibition, % at 13.3 µM; Q8TCT1; 290,000 compounds, 1.1% hits; recombinant PHOSPHO1, absorbance phosphatase assay; in the data active means inhibition above about 60%
Target sequence (Q8TCT1 whole entry, looked up): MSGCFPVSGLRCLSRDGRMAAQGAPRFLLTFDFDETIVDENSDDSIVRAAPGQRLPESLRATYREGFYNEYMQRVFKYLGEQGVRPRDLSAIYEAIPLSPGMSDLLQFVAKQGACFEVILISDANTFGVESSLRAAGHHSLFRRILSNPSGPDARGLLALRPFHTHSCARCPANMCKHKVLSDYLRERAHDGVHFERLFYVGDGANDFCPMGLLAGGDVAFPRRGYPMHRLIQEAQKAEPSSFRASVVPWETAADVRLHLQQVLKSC
CHT allo act – allosterically activates the human high affinity choline transporter. CHT-expressing cells, membrane potential dye, choline EC20; stronger effect = higher value; LV-AA mutant CHT in HEK293 cells. B-score at 10 µM. 310,000 compounds, 0.49% hits;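 active means initial fluorescence not abnormally high and integrated response B-score, plate-corrected, over 3 SD above library mean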
ANO1 activ – mouse TMEM16A channel activation, primary screen. Q8BHY3. B-score at 10 µM. HEK293 TMEM16A/YFP-H148Q/I152L, iodide quench fluorescence; stronger effect = lower value. 340,000 compounds, 0.3% hits;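 active means fluorescence-ratio B-score plate-corrected deviation score at least 3 library SD below zero, with starting fluorescence score within 5 deviations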;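 further: channel opened by trigger with iodide after compound preincubation; score built on the fluorescence ratio of max minus min over baseline; more negative score means more quench and so TMEM16A activation or potentiation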
ANO1 block – inhibitors of mouse TMEM16A calcium-activated chloride channel. AID 588511. normalized B-score (activity score, 25-100; higher = stronger inhibition) at 10 µM. HEK293 TMEM16A/YFP iodide influx fluorescence, ionomycin. Q8BHY3. 310,000 compounds, 1.2% hits;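 active means ratio plate-corrected score three or more library SD toward inhibition, starting fluorescence score within five deviations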;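 further: score derived from kinetic fluorescence span divided by baseline fluorescence per well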
HDAC3 inh – human HDAC3 inhibition | O15379 | recombinant HDAC3, fluorogenic peptide/trypsin coupled, fluorescence | inhibition, % at 8.3 µM | 320,000 compounds, 0.15% hits; in the data active means inhibition above about 26%, passing the limit was not always enough; inconclusive means no clear call, values can overlap the other calls
CHT activ conf – human CHT activation, confirmatory screen | shares compounds with CHT allo act | CHT-expressing cells, membrane potential dye fluorescence (FDSS); % of choline EC20–EC90 response window; HEK293 expressing CHT LV-AA mutant; choline added at its EC20 | activation, % at 10 µM | 2,500 compounds, 91% hits;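 active means primary screen active, with duplicate mean activation above negative control mean plus 3 SD, cut at about 11% in these data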
HEK293 MP dye – counter-screen for CHT activators: effect in parental HEK293 cells. shares compounds with CHT allo act. membrane potential dye fluorescence (FDSS); measured after EC20 choline addition. 2,500 compounds, 62% hits. ratio readout change at 10 µM, hits read low;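 active means duplicate-averaged ratio beyond 3 SD from buffer wells, up or down, though filed actives are nearly all decreases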
Large screens that a line does not name were inactive (follow-up assays come after a bar, where shown). An excerpt weighted towards active compounds, which were near 3.2% of everything screened.

O=C(Nc1cccc(NC(=O)c2cccnc2)c1)c1cccnc1	none
COc1ccc(-c2nc3cnccn3c2Nc2ccc3c(c2)OCO3)cc1	CHT allo act 6.4 | CHT activ conf 48 | HEK293 MP dye -29
Cc1cc(C)n2nc(C(=O)N/N=C/c3ccc(O)cc3)nc2n1	CHT allo act 6.5 | CHT activ conf 30 | HEK293 MP dye -24
CCN1CCN(c2cc(C)c3cc(NC(=S)NCCN(C)C)ccc3n2)CC1	none
COc1ccc(NC(=O)NCc2ccco2)cc1OC	none
c1cncc(-c2nc(NCCCN3CCOCC3)c3c4c(sc3n2)CCC4)c1	CHT allo act 6.9 | CHT activ conf 24 | HEK293 MP dye -47
Cc1c(O)ccc(C(=O)COc2ccc(F)cc2)c1O	none
CSc1cccc(NC(=S)N2CCC(c3ccccc3)C2)c1 (centres undefined)	none
Cc1ccnc2nc(C(=O)NC3=NCCS3)nn12	none
CCC(CC)c1nnc(NC(=O)c2nc3nc(C)cc(C)n3n2)s1	CHT allo act 7.3 | CHT activ conf 30 | HEK293 MP dye -31
Cc1cccc(N2CCN(C(c3ccncc3)c3nnnn3C(C)(C)C)CC2)c1C (centres undefined)	none | CHT activ conf 29 | HEK293 MP dye inactive
COc1ccccc1C(=O)NCC(=O)Nc1ccc2c(c1)CCC2	none (no result: CHT inh, PHOSPHO1 inh, CHT allo act, ANO1 block)
CCN(CC)CCCNc1nc(CN2CCOCC2)nc2sc3c(c12)CCC3	CHT allo act 7.7 | CHT activ conf 59 | HEK293 MP dye -57
N=c1n(CCN2CCOCC2)c2ccccc2n1CC(O)COc1ccccc1 (centres undefined)	none
Cc1ccc(-c2nn(-c3ccc(F)cc3)cc2C(=O)NCC2CCCO2)cc1 (centres undefined)	none (no result: PHOSPHO1 inh)
CCN(c1ccccc1)S(=O)(=O)c1ccc(C(=O)N(CCCN(C)C)c2nc3cc4c(cc3s2)OCO4)cc1	none (no result: HDAC3 inh) | CHT activ conf 43 | HEK293 MP dye -37
CC(C)(C)n1nnnc1C(c1cccnc1)N1CCN(c2cccc(C(F)(F)F)c2)CC1 (centres undefined)	CHT allo act 7.8 | CHT activ conf 21 | HEK293 MP dye inactive
O=C(Nc1ccccc1Oc1cccnc1)C1CCCN(Cc2ccccc2O)C1 (centres undefined)	none
O=c1c2cc(Cl)ccc2[nH]c(=S)n1Cc1ccccn1	none
Cc1cc(N2CCCCC2)nc2ccccc12	none
O=C1c2nc3cc(-c4ccco4)[nH]n3c(=O)c2CN1Cc1ccccc1	CHT allo act 7 | CHT activ conf 30 | HEK293 MP dye -55
CCC1C(=O)N(c2nc(C)cc(C)n2)N=C1C (centres undefined)	none
Cc1ccc2c(c1)C(c1ccc(O)cc1)(c1ccc(O)cc1)C(=O)N2C	CHT allo act 6.4 | CHT activ conf inactive | HEK293 MP dye inactive
Cc1nc([N+](=O)[O-])c(N2CCN(Cc3ccccc3)CC2)n1Cc1ccccc1	CHT allo act 7.4 | CHT activ conf 33 | HEK293 MP dye inactive
CSc1ccc(CN2CCCC(CNC(=O)c3ccc(F)cc3)C2)cc1 (centres undefined)	HDAC3 inh inconclusive
CCc1cc2c(CN3CCN(CCO)CC3)cc(=O)oc2cc1O	none | CHT activ conf 37 | HEK293 MP dye -30
CCOC(=O)CSc1ccc2nnc(-c3ccncc3)n2n1	none | CHT activ conf 12 | HEK293 MP dye -33
Cc1cc(-c2ccccc2)cc(-c2ccccc2)[n+]1C	CHT allo act 6.8 | CHT activ conf 79 | HEK293 MP dye -23
Cc1cc(O)ccc1NC(=O)c1ccccc1	none
